Experimental data from the supplement of paper PMC11732987, “Enantioselective OTUD7B fragment discovery through chemoproteomics screening and high-throughput optimisation” (Communications Chemistry, 2025).

Legend:
Experiment in all cases: log2 ratio of Biotin-Ahx-Ub-VS probe labelling (fragment/DMSO); higher = less target engagement (more negative = stronger competition), active = hit call of the paper (q ≤ 0.05, log2 ratio ≤ -1)
Conditions in all cases: compound concentration: 200 uM; treatment time: 3 h
USP34 = USP34 (UniProt Q70CQ2)
Sequence of USP34 (Q70CQ2 whole entry, the tested form may be a part): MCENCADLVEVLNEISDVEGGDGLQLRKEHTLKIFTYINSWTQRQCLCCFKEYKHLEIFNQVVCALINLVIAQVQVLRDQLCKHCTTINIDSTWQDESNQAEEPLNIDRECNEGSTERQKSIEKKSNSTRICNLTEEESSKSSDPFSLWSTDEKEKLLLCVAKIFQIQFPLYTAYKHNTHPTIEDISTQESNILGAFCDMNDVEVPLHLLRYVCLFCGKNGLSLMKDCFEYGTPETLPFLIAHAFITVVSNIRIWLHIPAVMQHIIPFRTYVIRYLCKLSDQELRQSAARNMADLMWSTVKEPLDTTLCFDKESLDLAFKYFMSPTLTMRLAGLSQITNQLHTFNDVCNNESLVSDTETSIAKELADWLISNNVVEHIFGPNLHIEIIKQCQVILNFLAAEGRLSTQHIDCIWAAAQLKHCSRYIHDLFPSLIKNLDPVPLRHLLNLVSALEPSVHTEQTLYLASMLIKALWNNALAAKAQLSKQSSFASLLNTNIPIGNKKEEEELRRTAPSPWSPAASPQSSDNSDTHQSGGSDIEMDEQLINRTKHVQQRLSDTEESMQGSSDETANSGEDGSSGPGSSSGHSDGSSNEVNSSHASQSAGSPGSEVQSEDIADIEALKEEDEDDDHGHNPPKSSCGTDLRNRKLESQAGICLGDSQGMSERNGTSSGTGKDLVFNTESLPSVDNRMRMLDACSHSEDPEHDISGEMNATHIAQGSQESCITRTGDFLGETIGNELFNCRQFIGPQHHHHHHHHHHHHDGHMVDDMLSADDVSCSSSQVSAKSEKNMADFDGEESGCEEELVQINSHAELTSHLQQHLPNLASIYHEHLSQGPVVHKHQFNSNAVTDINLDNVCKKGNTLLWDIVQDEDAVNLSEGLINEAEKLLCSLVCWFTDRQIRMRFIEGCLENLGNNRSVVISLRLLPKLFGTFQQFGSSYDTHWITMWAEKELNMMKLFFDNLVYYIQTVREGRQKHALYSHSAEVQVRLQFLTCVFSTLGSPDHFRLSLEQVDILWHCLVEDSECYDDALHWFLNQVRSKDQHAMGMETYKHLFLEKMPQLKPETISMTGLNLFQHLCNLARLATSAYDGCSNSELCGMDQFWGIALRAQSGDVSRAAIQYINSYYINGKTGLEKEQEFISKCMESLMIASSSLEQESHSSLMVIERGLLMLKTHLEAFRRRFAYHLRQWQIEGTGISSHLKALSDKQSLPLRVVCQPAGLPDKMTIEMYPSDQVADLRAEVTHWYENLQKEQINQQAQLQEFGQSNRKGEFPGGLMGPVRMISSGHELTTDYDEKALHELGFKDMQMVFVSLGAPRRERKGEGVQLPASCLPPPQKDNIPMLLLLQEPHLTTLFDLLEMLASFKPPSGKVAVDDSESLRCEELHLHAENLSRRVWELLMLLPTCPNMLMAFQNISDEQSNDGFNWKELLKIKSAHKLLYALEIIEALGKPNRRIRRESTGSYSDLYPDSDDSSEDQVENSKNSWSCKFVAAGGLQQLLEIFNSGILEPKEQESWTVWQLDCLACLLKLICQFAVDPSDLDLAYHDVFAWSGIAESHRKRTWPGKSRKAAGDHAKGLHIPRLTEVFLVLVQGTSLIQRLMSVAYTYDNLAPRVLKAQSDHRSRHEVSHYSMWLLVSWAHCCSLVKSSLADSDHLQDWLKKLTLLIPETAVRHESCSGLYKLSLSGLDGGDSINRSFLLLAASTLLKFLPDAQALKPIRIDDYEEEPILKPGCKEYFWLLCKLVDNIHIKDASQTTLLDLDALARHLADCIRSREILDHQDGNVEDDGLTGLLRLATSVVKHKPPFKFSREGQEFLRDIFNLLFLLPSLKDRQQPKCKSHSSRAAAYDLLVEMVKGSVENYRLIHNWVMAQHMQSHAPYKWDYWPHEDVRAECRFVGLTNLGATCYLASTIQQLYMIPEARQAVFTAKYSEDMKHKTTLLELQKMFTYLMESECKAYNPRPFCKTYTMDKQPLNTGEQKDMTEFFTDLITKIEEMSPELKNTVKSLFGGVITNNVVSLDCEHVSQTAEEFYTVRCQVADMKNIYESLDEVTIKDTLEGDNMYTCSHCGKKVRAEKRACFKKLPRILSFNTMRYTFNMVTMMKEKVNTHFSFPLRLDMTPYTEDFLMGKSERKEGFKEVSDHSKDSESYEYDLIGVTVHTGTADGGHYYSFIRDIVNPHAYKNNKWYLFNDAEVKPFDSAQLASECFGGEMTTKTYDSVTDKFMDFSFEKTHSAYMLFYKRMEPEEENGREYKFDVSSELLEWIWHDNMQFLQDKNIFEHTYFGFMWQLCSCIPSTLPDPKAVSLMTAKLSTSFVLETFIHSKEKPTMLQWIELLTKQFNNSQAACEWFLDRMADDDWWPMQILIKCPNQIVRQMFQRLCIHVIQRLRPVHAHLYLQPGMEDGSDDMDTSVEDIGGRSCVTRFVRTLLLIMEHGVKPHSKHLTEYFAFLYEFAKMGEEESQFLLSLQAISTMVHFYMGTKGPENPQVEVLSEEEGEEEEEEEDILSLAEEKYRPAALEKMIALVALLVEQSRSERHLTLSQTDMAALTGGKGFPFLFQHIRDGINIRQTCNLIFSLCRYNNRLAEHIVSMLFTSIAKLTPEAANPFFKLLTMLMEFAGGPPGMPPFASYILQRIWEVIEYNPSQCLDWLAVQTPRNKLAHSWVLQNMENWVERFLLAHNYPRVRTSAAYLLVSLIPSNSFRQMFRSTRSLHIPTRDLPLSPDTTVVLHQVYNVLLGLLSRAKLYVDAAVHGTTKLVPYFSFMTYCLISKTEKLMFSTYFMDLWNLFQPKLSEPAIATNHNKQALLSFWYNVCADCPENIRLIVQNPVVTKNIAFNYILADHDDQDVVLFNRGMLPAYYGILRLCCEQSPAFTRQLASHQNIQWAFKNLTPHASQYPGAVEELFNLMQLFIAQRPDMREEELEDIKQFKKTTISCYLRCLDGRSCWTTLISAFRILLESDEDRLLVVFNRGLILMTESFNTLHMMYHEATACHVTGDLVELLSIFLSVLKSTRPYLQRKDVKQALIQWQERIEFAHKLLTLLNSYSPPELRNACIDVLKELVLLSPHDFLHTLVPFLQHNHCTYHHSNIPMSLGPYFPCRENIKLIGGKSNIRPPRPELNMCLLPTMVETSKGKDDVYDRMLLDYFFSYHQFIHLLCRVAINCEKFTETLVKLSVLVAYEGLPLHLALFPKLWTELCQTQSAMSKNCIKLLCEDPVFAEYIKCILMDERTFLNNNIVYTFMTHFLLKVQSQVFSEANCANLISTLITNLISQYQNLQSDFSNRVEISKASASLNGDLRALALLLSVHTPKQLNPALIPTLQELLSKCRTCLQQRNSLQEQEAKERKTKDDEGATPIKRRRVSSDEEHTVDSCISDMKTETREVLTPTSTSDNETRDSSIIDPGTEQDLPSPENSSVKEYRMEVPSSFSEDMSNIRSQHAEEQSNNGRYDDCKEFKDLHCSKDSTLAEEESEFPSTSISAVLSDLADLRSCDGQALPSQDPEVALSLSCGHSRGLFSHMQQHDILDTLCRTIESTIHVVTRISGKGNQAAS
Summary of the method: (§1)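 The table lists average log2 ratios of fragment over vehicle, from an unpaired t-test on global-median-normalised Spectronaut label-free quantities. Proteins with ≥2 unique peptides were used. Samples were HEK293T lysate (495 µg) treated in triplicate with fragment at 200 µM or vehicle for 3 h, then with Biotin-Ahx-Ub-VS (0.5 µM final) for 1 h, with labelled DUBs NeutrAvidin-enriched and run by diaPASEF LC-MS/MS.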

USP36 = biological target: T1, USP36 (UniProt Q9P275)
T1 sequence (whole entry): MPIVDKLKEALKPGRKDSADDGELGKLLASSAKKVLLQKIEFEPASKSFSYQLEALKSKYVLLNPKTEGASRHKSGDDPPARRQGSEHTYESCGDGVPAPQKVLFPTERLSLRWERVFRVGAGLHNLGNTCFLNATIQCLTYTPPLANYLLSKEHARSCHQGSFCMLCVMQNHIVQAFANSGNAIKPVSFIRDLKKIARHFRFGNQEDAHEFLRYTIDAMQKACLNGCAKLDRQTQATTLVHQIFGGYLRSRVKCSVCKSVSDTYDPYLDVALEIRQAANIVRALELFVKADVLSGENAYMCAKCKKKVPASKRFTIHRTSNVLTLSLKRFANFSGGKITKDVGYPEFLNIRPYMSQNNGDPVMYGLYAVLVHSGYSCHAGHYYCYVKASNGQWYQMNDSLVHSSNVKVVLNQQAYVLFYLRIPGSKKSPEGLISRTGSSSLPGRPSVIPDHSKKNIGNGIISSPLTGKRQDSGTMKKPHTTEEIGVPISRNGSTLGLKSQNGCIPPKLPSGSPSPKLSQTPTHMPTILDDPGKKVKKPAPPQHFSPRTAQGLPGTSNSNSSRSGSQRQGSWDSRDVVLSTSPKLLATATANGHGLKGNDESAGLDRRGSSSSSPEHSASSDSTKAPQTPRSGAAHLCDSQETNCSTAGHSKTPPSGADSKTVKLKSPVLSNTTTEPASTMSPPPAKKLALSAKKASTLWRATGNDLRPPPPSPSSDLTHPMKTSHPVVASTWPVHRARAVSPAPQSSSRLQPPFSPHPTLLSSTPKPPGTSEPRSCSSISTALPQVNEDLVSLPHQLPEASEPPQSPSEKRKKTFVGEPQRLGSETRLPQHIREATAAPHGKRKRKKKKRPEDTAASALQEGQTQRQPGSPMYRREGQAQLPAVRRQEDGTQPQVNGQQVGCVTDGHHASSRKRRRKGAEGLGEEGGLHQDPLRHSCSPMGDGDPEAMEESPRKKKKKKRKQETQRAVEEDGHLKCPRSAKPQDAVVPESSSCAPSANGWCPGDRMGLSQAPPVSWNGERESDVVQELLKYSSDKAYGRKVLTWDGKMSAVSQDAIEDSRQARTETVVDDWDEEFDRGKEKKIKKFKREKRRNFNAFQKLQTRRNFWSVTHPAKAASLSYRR
Summary of the method: as §1

USP38 = biological target: T2, USP38 (UniProt Q8NB14)
T2 sequence (whole entry): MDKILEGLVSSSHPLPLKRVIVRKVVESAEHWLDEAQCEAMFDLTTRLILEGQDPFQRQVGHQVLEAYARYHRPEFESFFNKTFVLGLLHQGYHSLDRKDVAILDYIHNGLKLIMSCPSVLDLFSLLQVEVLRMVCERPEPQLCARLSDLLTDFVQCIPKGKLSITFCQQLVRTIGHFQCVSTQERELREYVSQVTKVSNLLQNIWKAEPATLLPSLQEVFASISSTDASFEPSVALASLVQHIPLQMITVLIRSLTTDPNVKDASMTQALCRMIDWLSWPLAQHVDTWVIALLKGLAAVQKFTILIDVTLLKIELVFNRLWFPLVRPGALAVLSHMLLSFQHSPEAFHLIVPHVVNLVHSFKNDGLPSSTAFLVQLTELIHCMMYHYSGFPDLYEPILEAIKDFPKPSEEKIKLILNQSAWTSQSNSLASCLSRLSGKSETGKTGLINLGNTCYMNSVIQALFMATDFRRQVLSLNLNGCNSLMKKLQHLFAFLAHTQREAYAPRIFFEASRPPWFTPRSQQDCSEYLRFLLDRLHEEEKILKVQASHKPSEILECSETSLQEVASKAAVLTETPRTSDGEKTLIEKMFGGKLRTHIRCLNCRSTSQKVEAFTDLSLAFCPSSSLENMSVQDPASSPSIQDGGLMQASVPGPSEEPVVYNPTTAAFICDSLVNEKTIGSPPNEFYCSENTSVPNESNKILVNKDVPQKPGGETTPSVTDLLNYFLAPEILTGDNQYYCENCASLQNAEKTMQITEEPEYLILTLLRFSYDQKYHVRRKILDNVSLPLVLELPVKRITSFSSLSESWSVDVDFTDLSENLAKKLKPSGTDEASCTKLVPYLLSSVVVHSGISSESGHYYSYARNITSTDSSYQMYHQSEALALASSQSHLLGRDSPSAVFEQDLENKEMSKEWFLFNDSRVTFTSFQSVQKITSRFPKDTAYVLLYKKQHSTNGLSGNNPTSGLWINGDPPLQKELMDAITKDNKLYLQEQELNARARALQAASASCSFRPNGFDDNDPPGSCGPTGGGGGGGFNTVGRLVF
Summary of the method: as §1

USP39 = biological target: T3, USP39 (UniProt Q53GS9)
T3 sequence (whole entry): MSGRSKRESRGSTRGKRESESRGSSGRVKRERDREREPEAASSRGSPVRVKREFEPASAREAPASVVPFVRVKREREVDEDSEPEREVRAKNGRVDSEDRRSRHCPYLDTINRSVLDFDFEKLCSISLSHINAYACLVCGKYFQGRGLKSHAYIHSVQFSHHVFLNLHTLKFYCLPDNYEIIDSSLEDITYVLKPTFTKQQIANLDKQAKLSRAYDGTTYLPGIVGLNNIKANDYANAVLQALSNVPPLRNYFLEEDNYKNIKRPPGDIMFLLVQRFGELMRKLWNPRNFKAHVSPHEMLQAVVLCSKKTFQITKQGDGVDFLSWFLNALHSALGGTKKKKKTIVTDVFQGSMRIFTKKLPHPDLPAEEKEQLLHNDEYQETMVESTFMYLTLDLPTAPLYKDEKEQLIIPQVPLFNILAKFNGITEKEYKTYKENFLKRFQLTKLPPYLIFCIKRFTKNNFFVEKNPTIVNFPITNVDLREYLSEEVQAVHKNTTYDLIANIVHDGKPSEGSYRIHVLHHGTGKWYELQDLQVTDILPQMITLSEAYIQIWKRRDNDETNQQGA
Summary of the method: as §1

USP4 = biological target: T4, USP4 (UniProt Q13107)
T4 sequence (whole entry): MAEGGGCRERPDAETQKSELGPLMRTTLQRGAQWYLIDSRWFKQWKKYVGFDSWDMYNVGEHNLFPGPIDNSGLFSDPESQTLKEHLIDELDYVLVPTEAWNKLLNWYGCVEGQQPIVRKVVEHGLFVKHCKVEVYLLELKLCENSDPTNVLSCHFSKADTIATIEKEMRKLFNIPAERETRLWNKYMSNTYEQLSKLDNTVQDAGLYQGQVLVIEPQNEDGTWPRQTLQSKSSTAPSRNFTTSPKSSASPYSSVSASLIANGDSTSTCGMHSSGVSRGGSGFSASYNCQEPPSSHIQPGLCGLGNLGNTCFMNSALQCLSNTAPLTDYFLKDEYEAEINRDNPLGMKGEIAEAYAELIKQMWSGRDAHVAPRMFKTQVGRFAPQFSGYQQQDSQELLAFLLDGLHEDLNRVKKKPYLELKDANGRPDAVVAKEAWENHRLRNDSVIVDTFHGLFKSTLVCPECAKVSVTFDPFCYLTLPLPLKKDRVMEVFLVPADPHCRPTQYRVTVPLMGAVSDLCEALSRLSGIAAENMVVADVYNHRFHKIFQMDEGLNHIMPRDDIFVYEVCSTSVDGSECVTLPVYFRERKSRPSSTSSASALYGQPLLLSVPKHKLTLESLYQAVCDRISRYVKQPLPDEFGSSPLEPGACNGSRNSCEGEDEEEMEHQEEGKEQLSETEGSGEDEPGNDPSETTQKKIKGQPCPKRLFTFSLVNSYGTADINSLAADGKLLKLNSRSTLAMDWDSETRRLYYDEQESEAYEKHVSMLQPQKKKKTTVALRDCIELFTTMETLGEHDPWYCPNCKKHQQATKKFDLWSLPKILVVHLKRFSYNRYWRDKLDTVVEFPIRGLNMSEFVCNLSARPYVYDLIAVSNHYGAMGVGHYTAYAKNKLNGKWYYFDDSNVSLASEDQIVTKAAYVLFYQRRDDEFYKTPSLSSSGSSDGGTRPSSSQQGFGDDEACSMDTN
Summary of the method: as §1

Measured: log2 ratio of Biotin-Ahx-Ub-VS probe labelling

Cl.O=C(CCl)NCCN1CCc2ccccc21
inactive: USP34 -0.536 | USP36 -0.231 | USP38 -0.723 | USP39 0.178 | USP4 -0.666
